*1 amine or outer side, *2 acyl side, *3 side chain or, on linkers, in order; H or OH if unused. Where a SMILES comes first, the peptide text is derived from it. Bridges are numbered along the chain shown (N, C = ends). Roman numbers before positions name the chains, in order. [ ]: non-standard residue; d: D form. ξ: configuration not given here. Actinocin(9to1) = Cc1c2oc3c(C)ccc(C(=O)[*:1])c3nc-2c(C(=O)[*:2])c(N)c1=O; ξNMeV = CNC(C(=O)O)C(C)C; ξV = CC(C)C(N)C(=O)O; Sar = CNCC(=O)O
assay: Cell Proliferation Assay against the HBL1 Cell Line (AID 651646); conditions: HBL1 DLBCL cells; at 46.1 µM (top of the series) unless noted;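 also: cells exposed to compound for 48 h before reading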
From the text: One class of targeted therapeutics showing early clinical success in killing of ABC DLBCL lines are small molecule inhibitors of the Bruton tyrosine kinase (BTK) 11.
Prior to any combination assays, using an NCATS developed oncology compound library called the Mechanism of Interrogation Plate (MIPE), two well studied ABC DLBCL lines (TMD8 and HBL1) were screened using a cell viability assay (CellTiterGlo) and a 12-point titration series for each single agent. These initial experiments offered insight into the concentration range that offered the best coverage of activity and non-activity to assure relevant data is generated. In addition to the viability signature associated with this library, we examined the apoptotic response of each agent versus the TMD8 line as judged by caspase 3/7 activation. Activity was assayed at both 8 and 16 hour time-points to gain an appreciation of which agents induced an apoptotic response in a reasonable timeframe from a therapeutic exposure perspective. MIPE was also assayed for single agent viability in a human mesenchymal stem cell (hMSC) line as a surrogate of each library member's potential therapeutic index.
A total of 500 log growing HBL1 cells are seeded per well in 5 uL of a RPMI with glutamine (or Glutamax), without phenol red plus 5% FBS and 1X Pen/Strep into 1536 -solid white high base tissue culture treated Greiner One Bio Plates (789173-F) using a multidrop combi dispenser and a small sterile cassette. Compounds and controls totaling 23nL per well (negative control DMSO and positive control 9.2 uM Bortezomib-final) are immediately added to the plates using a 1536 head pin tool from Kalypsys. The plates are then covered with stainless steel gasket lids from Kalypsys and incubated for 48 hours at 37C under 95% relative humidity with 5% CO2. After 48 hours, the plates are removed and allowed to reach room temperature before 3 uL of Cell Titer Glo reagent (Promega) is added using an Aurora Flying Reagent Dispenser Bioraptor. The plates are then spun at 1000 rpms to remove bubbles and incubated for 15 minutes at room temperature before read on a ViewLux using a luminescent filter with a 10 second exposure. The relative luciferase units are used to calculated percent activity using DMSO as 100% and Bortezomib as 0%.

Structure (SMILES) | viability, percent of control
Cc1nnc(C(C)C)n1C1CC2CCC(C1)N2CC[C@H](NC(=O)C1CCC(F)(F)CC1)c1ccccc1 (stereo not given in full) | 87.3%
CCOc1cc2ncc(C#N)c(Nc3ccc(OCc4ccccn4)c(Cl)c3)c2cc1NC(=O)/C=C/CN(C)C | 1.48%
CN(NC(=O)CC(=O)NN(C)C(=S)c1ccccc1)C(=S)c1ccccc1 | 60.8%
CCCCCCCCCCCCCCCCCCOP(=O)([O-])OC1CC[N+](C)(C)CC1 | 93.3% [at 29.8 µM]
CC(NC(=O)Cc1cc(F)cc(F)c1)C(=O)NC(C(=O)OC(C)(C)C)c1ccccc1 (stereo not given) | 103%
CC[C@@H](C(=O)O)C1CC[C@H](C)C([C@@H](C)[C@H](O)[C@H](C)C(=O)[C@H](CC)C2O[C@]3(C=C[C@@H](O)[C@]4(CC[C@@](C)(C5CC[C@](O)(CC)[C@H](C)O5)O4)O3)[C@H](C)C[C@@H]2C)O1 (stereo not given in full) | 11.4%
C[C@@H]1CCN(C(=O)CC#N)C[C@@H]1N(C)c1ncnc2[nH]ccc12 | 97.5%
CCC1(O)CC2CN(CCc3c([nH]c4ccccc34)[C@@](C(=O)OC)(c3cc4c(cc3OC)N(C=O)[C@H]3[C@](O)(C(=O)OC)[C@H](OC(C)=O)[C@]5(CC)C=CCN6CC[C@]43[C@@H]65)C2)C1 (stereo not given in full) | 22.9%
CCC1(Cc2ccc(N)cc2)CCC(=O)NC1=O (stereo not given) | 97.3% [at 92.2 µM]
Cc1c2oc3c(C)ccc(C(=O)N[C@@H]4C(=O)NC(C(C)C)C(=O)N5CCC[C@H]5C(=O)N(C)CC(=O)N(C)C(C(C)C)C(=O)O[C@@H]4C)c3nc-2c(C(=O)N[C@@H]2C(=O)NC(C(C)C)C(=O)N3CCC[C@H]3C(=O)N(C)CC(=O)N(C)C(C(C)C)C(=O)O[C@@H]2C)c(N)c1=O (stereo not given in full) (I: T[ξV]P[Sar][ξNMeV] / II: T[ξV]P[Sar][ξNMeV]; ester I:1-I:C, II:1-II:C; linker I:N-II:N via Actinocin(9to1)) | 21.5%
COC(=O)C1=C(C)NC(C)=C(C(=O)OCCCN2CCC(c3ccccc3)(c3ccccc3)CC2)[C@H]1c1cccc([N+](=O)[O-])c1 | 1.4%
O=c1cc(C2=CC=CC3Sc4ccccc4SC23)oc(N2CCOCC2)c1 (stereo not given) | 31.5%
NC(=O)Nc1cc(-c2ccc(CN3CCOCC3)c(F)c2)sc1C(=O)N[C@H]1CCCNC1 | 10.1%
CNC1CCN(C(Cc2cccc(-c3ccncc3)c2)C(=O)c2sc3c(F)ccc(F)c3c2Cl)CC1 (stereo not given) | 0.927%
O=C(O)CC/C=C\CC[C@H]1[C@@H](N2CCCCC2)[C@@H](O)C[C@@H]1OCc1ccc(-c2ccccc2)cc1 | 105%

Reference: PubChem BioAssay (NCATS)
